PubChem BioAssay AID1159580 (chemical genetic matrix, 2015)
Screen size: about 5,500 compounds; about 2,000 (36%) were called active. Roughly 18% stayed inconclusive and do not appear here. Cut-off read from the data, not from the text of the source: active = normalized growth mostly below about 0.91 (no sharp cut-off); inconclusive = no clear call, values can overlap the other calls; inactive = mostly above about 0.92. Some of the results follow.

Experiment: chemical genetic growth profiling, strain panel (AID 1159580);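 note: tested at 20 µM; growth read once vehicle control cultures reached saturation at 30 °C; 1 = growth at the plate median or of vehicle wells; lower values mean less growth of the strain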
Conditions: S. cerevisiae deletion strains, growth OD
[1] = locus YAL013W, strain DEP1, active compounds read low
[2] = locus YAL040C, strain CLN3, active compounds read low
[3] = locus YCL061C, strain MRC1 (second series), active compounds read low
[4] = locus YDR363W, strain ESC2, active compounds read low
[5] = locus YER002W, strain NOP16, active compounds read low
[6] = locus YGR078C, strain PAC10, active compounds read low
[7] = locus YMR307W, strain GAS1, active compounds read low
[8] = locus YNL175C, strain NOP13, active compounds read low
[9] = locus YNL197C, strain WHI3, active compounds read low
[10] = locus YNL224C, strain SQS1, active compounds read low
[11] = locus YNL322C, strain KRE1, active compounds read low
[12] = locus YOR083W, strain WHI5 (second series), active compounds read low
[13] = locus YAL021C, strain ccr4, active compounds read low
[14] = locus YAL026C, strain drs2, active compounds read low
[15] = locus YAL030W, strain snc1, active compounds read low
[16] = locus YBL061C, strain skt5, active compounds read low
[17] = locus YBR009C, strain hhf1, active compounds read low
[18] = locus YBR023C, strain chs3, active compounds read low
[19] = locus YBR171W, strain sec66, active compounds read low
[20] = locus YBR231C, strain swc5, active compounds read low
[21] = locus YBR279W, strain paf1, active compounds read low
[22] = locus YCL011C, strain gbp2, active compounds read low
[23] = locus YCL016C, strain dcc1, active compounds read low
[24] = locus YCL061C, strain MRC1, active compounds read low
[25] = locus YCL069W, strain vba3, active compounds read low
[26] = locus YCR088W, strain abp1, active compounds read low
[27] = locus YDL005C, strain med2, active compounds read low
[28] = locus YDL040C, strain nat1, active compounds read low
[29] = locus YDR001C, strain nth1, active compounds read low
[30] = locus YDR069C, strain doa4, active compounds read low
[31] = locus YDR137W, strain rgp1, active compounds read low
[32] = locus YDR159W, strain sac3, active compounds read low
[33] = locus YDR297W, strain sur2, active compounds read low
[34] = locus YDR334W, strain swr1, active compounds read low
[35] = locus YDR335W, strain msn5, active compounds read low
[36] = locus YDR392W, strain spt3, active compounds read low
[37] = locus YEL003W, strain gim4, active compounds read low
[38] = locus YEL037C, strain rad23, active compounds read low
[39] = locus YEL061C, strain CIN8 (second series), active compounds read low
[40] = locus YER015W, strain faa2, active compounds read low
[41] = locus YER016W, strain bim1, active compounds read low
[42] = locus YER111C, strain swi4, active compounds read low
[43] = locus YER155C, strain BEM2 (second series), active compounds read low
[44] = locus YFR010W, strain ubp6, active compounds read low
[45] = locus YGL167C, strain pmr1, active compounds read low
[46] = locus YGL173C, strain kem1, active compounds read low
[47] = locus YGL227W, strain vid30, active compounds read low
[48] = locus YGL240W, strain doc1, active compounds read low
[49] = locus YGL253W, strain hxk2, active compounds read low
[50] = locus YHR013C, strain ard1, active compounds read low
[51] = locus YHR027C, strain rpn1, active compounds read low
[52] = locus YHR030C, strain SLT2, active compounds read low
[53] = locus YHR079C, strain IRE1, active compounds read low
[54] = locus YHR142W, strain chs7, active compounds read low
[55] = locus YJL092W, strain hpr5, active compounds read low
[56] = locus YJL095W, strain BCK1 (second series), active compounds read low
[57] = locus YJL095W, strain BCK1, active compounds read low
[58] = locus YJL115W, strain asf1, active compounds read low
[59] = locus YJL129C, strain trk1, active compounds read low
[60] = locus YJL154C, strain vps35, active compounds read low
[61] = locus YJL164C, strain tpk1, active compounds read low
[62] = locus YJL166W, strain qcr8, active compounds read low
[63] = locus YJL187C, strain SWE1, active compounds read low
[64] = locus YJR066W, strain TOR1, active compounds read low
[65] = locus YKL160W, strain elf1, active compounds read low
[66] = locus YKR026C, strain gcn3, active compounds read low
[67] = locus YKR091W, strain srl3, active compounds read low
[68] = locus YLL001W, strain dnm1, active compounds read low
[69] = locus YLL026W, active compounds read low
[70] = locus YLL041C, strain sdh2, active compounds read low
[71] = locus YLR027C, strain aat2, active compounds read low
[72] = locus YLR113W, strain HOG1, active compounds read low
[73] = locus YLR221C, strain rsa3, active compounds read low
[74] = locus YLR258W, strain gsy2, active compounds read low
[75] = locus YLR262C, strain YPT6 (second series), active compounds read low
[76] = locus YLR320W, strain mms22, active compounds read low
[77] = locus YLR342W, strain FKS1, active compounds read low
[78] = locus YLR357W, strain rsc2, active compounds read low
[79] = locus YLR370C, strain arc18, active compounds read low
[80] = locus YLR384C, strain iki3, active compounds read low
[81] = locus YML120C, strain ndi1, active compounds read low
[82] = locus YMR058W, strain fet3, active compounds read low
[83] = locus YMR125W, strain sto1, active compounds read low
[84] = locus YMR129W, active compounds read low
[85] = locus YMR205C, strain PFK2, active compounds read low
[86] = locus YMR231W, strain pep5, active compounds read low
[87] = locus YNL071W, strain lat1, active compounds read low
[88] = locus YNL183C, strain NPR1, active compounds read low
[89] = locus YNL209W, strain ssb2, active compounds read low
[90] = locus YNL248C, strain rpa49, active compounds read low
[91] = locus YNL322C, strain KRE1 (second series), active compounds read low
[92] = locus YNR049C, strain mso1, active compounds read low
[93] = locus YOR001W, strain rrp6, active compounds read low
[94] = locus YOR070C, strain gyp1, active compounds read low
[95] = locus YOR080W, strain dia2, active compounds read low
[96] = locus YOR083W, strain WHI5, active compounds read low
[97] = locus YOR106W, strain vam3, active compounds read low
[98] = locus YOR231W, strain MKK1, active compounds read low
[99] = locus YOR265W, strain rbl2, active compounds read low
[100] = locus YOR270C, strain vph1, active compounds read low
[101] = locus YOR290C, strain snf2, active compounds read low
[102] = locus YPL051W, strain arl3, active compounds read low
[103] = locus YPL078C, strain atp4, active compounds read low
[104] = locus YPL106C, strain sse1, active compounds read low
[105] = locus YPL240C, strain hsp82, active compounds read low
[106] = locus YPL256C, strain CLN2, active compounds read low

Measured: normalized growth

NS(=O)(=O)c1cccc2c1c([N+](=O)[O-])cc1nc(O)c(O)nc12
inactive: [1] 1 | [2] 1.08 | [3] 0.998 | [4] 1.01 | [5] 0.999 | [6] 0.995 | [7] 0.997 | [8] 0.989 | [9] 1.01 | [10] 1 | [11] 0.998 | [12] 1.01 | locus YPL055C, strain LGE1, active compounds read low 1

O=[N+]([O-])c1cccc2c(Br)[nH]nc12
active: [90] 0.871 | [96] 0.881 | [97] 0.863 | [102] 0.899 | [103] 0.874
inactive: [13] 0.955 | [14] 0.993 | [15] 0.984 | [16] 0.982 | [17] 1.01 | [18] 0.992 | [19] 0.972 | [20] 0.997 | [21] 0.992 | [22] 0.976 | [23] 0.996 | [24] 0.983 | [25] 0.972 | [26] 0.986 | [27] 0.977 | [28] 0.99 | [29] 0.984 | [30] 0.965 | [31] 0.942 | locus YDR150W, strain NUM1, active compounds read low 0.961 | [32] 1.07 | locus YDR195W, strain ref2 1.09 | [33] 0.977 | [34] 0.956 | [35] 0.975 | [36] 0.852 | [37] 0.978 | [38] 0.99 | [39] 0.987 | [5] 0.975 | [40] 0.973 | [41] 0.998 | [42] 0.998 | [43] 0.948 | [44] 0.972 | [45] 0.99 | [46] 0.983 | [47] 0.993 | [48] 0.996 | [49] 0.988 | [50] 1.03 | [51] 0.974 | [52] 0.933 | [53] 0.937 | [54] 0.901 | [55] 0.969 | [56] 0.977 | [57] 0.911 | [58] 0.985 | [59] 0.988 | [60] 0.983 | [61] 0.932 | [62] 0.952 | [63] 0.98 | [64] 0.882 | [65] 0.916 | [66] 0.988 | [67] 0.976 | [68] 0.977 | [69] 0.98 | [70] 0.976 | [71] 0.972 | [72] 1.04 | [73] 0.937 | [74] 0.994 | [75] 0.986 | [76] 0.99 | [77] 0.987 | [78] 1.02 | [79] 0.986 | [80] 0.987 | [81] 0.94 | [82] 0.942 | [83] 1.01 | [84] 0.99 | [85] 1.05 | [86] 0.994 | [87] 0.982 | [8] 0.972 | [88] 0.873 | [9] 1.01 | [89] 0.973 | [10] 0.982 | [91] 0.994 | [92] 0.977 | [93] 0.928 | [94] 0.984 | [95] 0.987 | [12] 0.991 | [98] 0.929 | [99] 0.982 | [100] 0.804 | [101] 0.919 | [104] 0.979 | [105] 0.979 | [106] 0.97

O=[N+]([O-])c1cccc2cn[nH]c12
inactive: [13] 1.01 | [14] 1 | [15] 1 | [2] 0.985 | [16] 0.996 | [17] 1 | [18] 0.991 | [19] 0.981 | [20] 0.982 | [21] 1 | [22] 0.983 | [23] 0.989 | [3] 1 | [24] 0.997 | [25] 0.986 | [26] 0.98 | [27] 0.997 | [28] 1 | [29] 0.99 | [30] 0.982 | [31] 0.996 | [32] 0.991 | locus YDR195W, strain ref2 1.02 | [33] 0.988 | [34] 0.997 | [35] 0.986 | [4] 1.01 | [36] 1.02 | [37] 1 | [38] 1 | [39] 0.979 | [5] 0.987 | [40] 0.994 | [41] 1 | [42] 0.989 | [43] 1.01 | [44] 0.988 | [45] 0.998 | [46] 1.01 | [47] 1.01 | [48] 1.01 | [49] 0.99 | locus YGR229C, strain SMI1, active compounds read low 0.999 | [50] 1.05 | [51] 0.994 | [52] 1.03 | [53] 1.03 | [54] 0.995 | [55] 0.989 | [56] 1 | [57] 1.03 | [58] 0.984 | [59] 1 | [60] 0.981 | [61] 0.988 | [62] 0.992 | [63] 0.999 | [64] 0.947 | locus YJR075W, strain HOC1, active compounds read low 1.01 | [65] 0.958 | [66] 1 | [67] 0.988 | [68] 0.999 | [69] 0.98 | [70] 0.985 | [71] 1 | [72] 1 | [73] 0.995 | [74] 0.983 | [75] 1.01 | [76] 1 | [77] 1.01 | [78] 0.993 | [79] 0.994 | [80] 0.996 | [81] 0.991 | [82] 0.982 | [83] 0.967 | [84] 0.993 | [85] 0.991 | [86] 1 | [87] 1.01 | locus YNL128W, strain TEP1, active compounds read low 0.998 | [8] 0.999 | [88] 0.951 | [9] 0.992 | [89] 0.972 | [10] 1 | [90] 0.965 | [91] 0.993 | [92] 1 | [93] 1 | [94] 0.992 | [95] 1.01 | [12] 1 | [96] 0.965 | [97] 0.981 | [98] 1.01 | [99] 0.996 | [100] 0.992 | [101] 0.986 | [102] 0.972 | [103] 0.995 | [104] 0.957 | [105] 0.992 | [106] 0.997

Cc1[nH]c(=O)c(C#N)cc1-c1ccncc1
inactive: [1] 1.02 | [2] 1 | [3] 1.01 | [4] 1.04 | [5] 0.997 | [6] 1.01 | locus YMR263W, strain SAP30, active compounds read low 1.01 | [7] 1.01 | locus YNL153C, strain GIM3, active compounds read low 1.01 | [8] 1.01 | [9] 1.01 | [10] 1.01 | [11] 1.01 | [12] 1.01 | locus YPL241C, strain CIN2, active compounds read low 0.998
